Assay outcomes from PubChem BioAssay.
An excerpt weighted towards active compounds, which were near 22% of everything screened.
Cycloheximide cs = counter-screen hit for Shiga toxin inhibitors, cycloheximide. cell reporter, cycloheximide protein synthesis inhibition counterscreen. max response, %. hit rate 12% among 300,000. AID 2314; in the data active = max response mostly above about 13%, no sharp cut-off; inactive = mostly below about 14%; also: read at 38.3 µM for the half of the compounds with a filed dose; 0% is about no effect
Pf growth 48h = inhibits P. falciparum growth in the first generation, 48 h; P. falciparum luciferase growth in erythrocytes, 48 h; Potency, µM (highest dose often 28.7 µM), inactives show top-dose activity change, negative = inhibition, actives largely listed as inhibitors; hit rate 5.9% among 310,000; AID 504832; also: potency is read from the fitted curve at half-maximal effect; % is scaled to controls: 0 for no effect and ±100 for the full control effect
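Read-out is firefly luciferase luminescence from an integrated reporter in P. falciparum, so falling signal marks reduced parasite growth. Infected erythrocytes were at 2% hematocrit and 0.1% parasitemia (final) in Albumax-supplemented RPMI 1640.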
Shiga inhibitor = inhibitors of Shiga toxin in Vero cells; Vero cells, Shiga toxin protein synthesis inhibition reporter; inhibition, % at 38.7 µM; hit rate 9.2% among 290,000; in the data active = inhibition mostly above about 28%, no sharp cut-off; inactive = mostly below about 43%; also: 0% is about no effect
LmPK inh = LmPK (Leishmania mexicana) enzyme inhibition; hit rate 0.37% among 290,000; Potency, µM (doses to about 57.5 µM), for the others: top-dose activity change, negative = inhibition, usual class: inhibitors; purified LmPK, Kinase-Glo ATP luminescence, 1 h; also: potency is read from the fitted curve at half-maximal effect; % is scaled to controls: 0 for no effect and ±100 for the full control effect
Target sequence (Q27686 whole entry, looked up): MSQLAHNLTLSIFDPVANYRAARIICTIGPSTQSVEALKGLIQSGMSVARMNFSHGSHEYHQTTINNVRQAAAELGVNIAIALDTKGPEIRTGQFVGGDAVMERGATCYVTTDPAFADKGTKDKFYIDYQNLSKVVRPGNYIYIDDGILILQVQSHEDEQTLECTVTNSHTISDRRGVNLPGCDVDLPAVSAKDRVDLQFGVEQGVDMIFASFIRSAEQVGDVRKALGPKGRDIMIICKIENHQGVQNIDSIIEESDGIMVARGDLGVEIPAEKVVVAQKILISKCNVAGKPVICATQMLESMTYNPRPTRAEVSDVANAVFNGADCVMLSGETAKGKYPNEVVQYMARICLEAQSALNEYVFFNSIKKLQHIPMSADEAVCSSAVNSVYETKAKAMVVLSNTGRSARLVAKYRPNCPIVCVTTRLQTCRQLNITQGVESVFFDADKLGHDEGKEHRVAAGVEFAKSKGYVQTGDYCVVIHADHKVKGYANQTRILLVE
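In 50 mM imidazole pH 7.2 with 7 mM MgCl2, LmPK (0.1 nM) turned over PEP (0.5 mM) and ADP (0.1 mM) for 1 h at room temperature. Luciferase read-out of ATP.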
Pf growth 96h = P. falciparum growth inhibition at 96 hours | AID 504834 | P. falciparum luciferase reporter growth, 96 h | Potency, µM (titrated, usually from 28.7 µM), inactives show at the highest dose activity change, negative = inhibition, most hits filed as inhibitors | hit rate 6.9% among 320,000; also: potency is read from the fitted curve at half-maximal effect; % is scaled to controls: 0 for no effect and ±100 for the full control effect
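Delayed-death screen, second-generation endpoint: infected erythrocytes, 2% hematocrit, 0.05% parasitemia final; 96 hours at 37 C, 5% CO2; luciferase detection reagent; luminescence decrease equals reduced growth.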
Active calls of the source: *; [ ] = dose if it differs, or a comment. Unless noted, calls follow the shape of the dose curve; as a rule, active = well fitted inhibition curve with a large enough effect; inconclusive = small, poorly fitted or top-dose-only effect, or another doubt; inactive = no such curve, though single readings can be large or run the other way.

What do the screens show for `Cc1ccc(-n2nc(C)c(NC(=O)CCl)c2C)cc1C`?
Cycloheximide cs: 33.1*; Pf growth 48h: 4.15µM*; Shiga inhibitor: 101.3*; LmPK inh: -2.5%; Pf growth 96h: -0.8%

How did COc1ccc(/C=C/C(=O)NC(=S)N2CCN(c3ccccn3)CC2)cc1 do in these assays?
Cycloheximide cs: 19.1*; Pf growth 48h: 7.3%; Shiga inhibitor: 56.5*; LmPK inh: -0.2%; Pf growth 96h: 17.9%

How did CCCNC(=O)N1CCC(C(=O)c2cccc(F)c2)CC1 do in these assays?
Cycloheximide cs: 3.4; Pf growth 48h: 1.1%; Shiga inhibitor: 43.3; LmPK inh: -0.9%; Pf growth 96h: inconclusive

What do the screens show for `Cn1c(-c2c(N)n(CCCc3ccccc3)c3nc4ccccc4nc23)nc2ccccc21`?
Cycloheximide cs: 1.1; Pf growth 48h: inconclusive; Shiga inhibitor: 91.2; LmPK inh: 3.7%; Pf growth 96h: -5.7%

Results for O=C(COC(=O)[C@@H]1CC(O)CN1S(=O)(=O)c1ccc2c(c1)OCCO2)Nc1ccccc1F (some centres undefined) ?
Cycloheximide cs: 11.3; Pf growth 48h: 0.7%; Shiga inhibitor: 35.9; LmPK inh: 11.5%; Pf growth 96h: inconclusive

How did O=C(CSc1ccc(-c2ccco2)nn1)Nc1ccc(F)cc1F do in these assays?
Cycloheximide cs: 0.5; Pf growth 48h: 1.3%; Shiga inhibitor: 32.6; LmPK inh: -5.4%; Pf growth 96h: -3.2%

What do the screens show for `CN1CCN(c2ccc(S(=O)(=O)N3CCOCC3)cc2NC(=O)COc2ccc(F)cc2Cl)CC1`?
Cycloheximide cs: -2.7; Pf growth 48h: inconclusive; Shiga inhibitor: -12.3; LmPK inh: -2.8%; Pf growth 96h: 13.1µM*

Results for O=C(CCCCCN1C(=O)CCC1=O)Nc1ccc2c(c1)OCO2 ?
Cycloheximide cs: 8.6; Pf growth 48h: 10.8%; Shiga inhibitor: 17.5; LmPK inh: 6.2%; Pf growth 96h: 17.3%

Results for COc1ccc(C(=O)OCC(=O)Nc2sccc2C(N)=O)cc1[N+](=O)[O-] ?
Pf growth 48h: 7.3%; Pf growth 96h: -29.0%

Results for O=C1CC(N2CCN(c3ccccc3)CC2)C(=O)N1c1ccc(Cl)cc1 (centres undefined) ?
Cycloheximide cs: -1.5; Pf growth 48h: 24.4%; LmPK inh: 8.1%; Pf growth 96h: inconclusive

Results for O=C(NCCSCc1ccco1)c1ccc(CN2CCOCC2)cc1 ?
Cycloheximide cs: 9.4*; Shiga inhibitor: 66.0; LmPK inh: -2.4%; Pf growth 96h: 58.1%

Results for COc1ccsc1C(=O)Nc1ccc(F)cc1F ?
Cycloheximide cs: 30.0*; Pf growth 48h: 35.1%; Shiga inhibitor: 30.9; LmPK inh: 1.6%; Pf growth 96h: 35.3%

What do the screens show for `O=C(c1ccco1)N1CCN(c2ncnc3scc(-c4cccs4)c23)CC1`?
Cycloheximide cs: -3.1; Pf growth 48h: 11.7µM*; Shiga inhibitor: -12.2; LmPK inh: -2.4%; Pf growth 96h: inconclusive

What do the screens show for `CCSc1ncccc1C(=O)N[C@@H](CCSC)C(=O)OC`?
Cycloheximide cs: -2.4; Pf growth 48h: -0.1%; Shiga inhibitor: -4.7; LmPK inh: -1.8%; Pf growth 96h: 2.6%

Results for Cc1cc(=O)c(C(=O)O)nn1-c1ccccc1C(F)(F)F ?
Cycloheximide cs: -0.7; Pf growth 48h: 6.5%; Shiga inhibitor: 0.6; LmPK inh: -2.5%; Pf growth 96h: 0.0%

How did CCOc1ccc(N(CC(=O)Nc2ccccc2)S(C)(=O)=O)cc1 do in these assays?
Cycloheximide cs: 18.6*; Pf growth 48h: 41.2%; Shiga inhibitor: 50.2*; LmPK inh: 1.3%; Pf growth 96h: 3.5%

How did Cc1ccnc(NC(=O)c2cccc(S(=O)(=O)N3CCCC3)c2)c1 do in these assays?
Cycloheximide cs: 24.7*; Pf growth 48h: 48.5%; Shiga inhibitor: 22.4; LmPK inh: -8.3%; Pf growth 96h: 40.8%

How did O=C(CCc1ccccc1)Nc1cc(Cl)ccc1O do in these assays?
Cycloheximide cs: 11.0; Pf growth 48h: 10.4µM*; Shiga inhibitor: 31.5; LmPK inh: -12.2%; Pf growth 96h: inconclusive

What do the screens show for `COC(=O)c1ccccc1N1CCS(=O)(=O)CC1`?
Cycloheximide cs: -1.6; Pf growth 48h: 9.0%; Shiga inhibitor: 19.2; LmPK inh: -5.2%; Pf growth 96h: 15.4%
